In PubChem BioAssay (NCI):
About 83,000 compounds went through this panel and 20% of them were active in at least one assay; those are over-represented in the sample as a whole.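 Results are percent growth after 48 hours of single-concentration exposure. 100 means growth as in untreated cells, lower positive values show inhibition; negative values down to -100 show cell death.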 Values without a mark were called inactive. Activity calls are given as the source filed them. Rule for the calls: active = growth percent below 10; inactive = the rest.

System: MDA-MB-468 breast
Experiment: NCI-60 one-dose screen, 48 h (100 = growth as untreated, 0 = no growth, -100 = all killed)
Conditions: 10 µM unless noted

| Structure (SMILES) | growth |
| --- | --- |
| CC(=O)O[C@H](C[C@H](C(C)C)N(C)C(=O)[C@@H](NC(=O)[C@H]1CCCCN1C)C(C)C)c1nc(C(=O)N[C@@H](Cc2ccccc2)C[C@H](C)C(=O)O)c(C)s1 | 11.4% |
| O=[N+]([O-])c1c(Br)sc(Br)c1[N+](=O)[O-] | 1.55% (active) |
| C[S+]1C=Cc2ccccc2C1c1ccc(Cl)cc1 (configuration not stated) | -40.7% (active) |
| O=C(CC1(O)C(=O)Nc2ccc(Br)cc21)c1ccc(C(=O)NCC2CCC3(CC2)OOC2(CCCCC2)OO3)cc1 (configuration not stated) | 48.7% |
| O=C1CCC(=O)N1SC(Cl)(Cl)Cl | 116% |
| CC1(C)S[C@H]2CC[C@H]3OC(=O)[C@@H]1N23 | 95.7% |
| CC(=O)O[C@H]1CCC2C3CCC4=C/C(=N/O)CCC4(C)C3CCC21C (some centres not stated) | 97.7% |
| O=C1NC(=O)C(=Cc2ccc(OCCCCC3CCCCC3)c(Cl)c2)C(=O)N1 | 101% |
| Cc1cc([N+](=O)[O-])c2ccccc2[n+]1[O-] | -55.7% (active) |
| c1ccc(Nc2nc(-c3ccccc3)c[se]2)cc1 | 49.8% |
| O=C(Nc1ccncc1F)c1cn(CC2CC2)c2ccccc12 | 107% |
| CC1=C2[C@H]3OC(=O)[C@@H](C)[C@@H]3CC[C@@]2(C)C=CC1=O | 93.4% |
| CC[C@H](C)[C@H](NC(=O)Nc1ccccc1)C(=O)N(C)[C@H](C[C@@H](OC(C)=O)c1nc(C(=O)N[C@@H](Cc2ccccc2)C[C@H](C)C(=O)OC)cs1)C(C)C | -1.4% (active) |
| O=[N+]([O-])c1ccc(N(CCO)CCO)c2c1no[n+]2[O-] | 2.96% (active) |
| Cc1ccc(C(=O)NCCCOc2ccc(N)cc2Cl)cc1S(=O)(=O)F | 84.6% |
| CC1(C)C(C(=O)c2cn(CCCCF)c3ccccc23)C1(C)C | 103% |
| O=C(c1cccc(O)c1O)c1cn(Cc2ccc(F)cc2)c2cccc(O)c12 | 27% |
| C/C(=C\c1ccn(-c2ccc(N)c(C(F)(F)F)c2)n1)[C@@H]1C[C@@H]2O[C@]2(C)CCC[C@H](C)[C@H](O)[C@@H](C)C(=O)C(C)(C)[C@@H](O)CC(=O)O1 | 4.12% (active) |
| COC(=O)[C@@H](NC(=O)c1cn(CCC2CCCCC2)c2ccccc12)C(C)(C)C | 82.3% |

| Structure (SMILES) | growth |
| --- | --- |
| COc1ccc2nc(NC(=O)COc3cc(/C=C\c4cc(OC)c(OC)c(OC)c4)ccc3OC)sc2c1 | -5.6% (active) |
| CN(C)CC(C(=O)Cc1ccccc1)c1ccccc1 (configuration not stated) | -29.8% (active) |
| C[C@@H]1CCC2[C@@H](C)[C@H](OC(=O)CCC(=O)NCCNC(=O)Cc3cc(=O)oc4cc(N(C)C)ccc34)O[C@@H]3O[C@]4(C)CC[C@@H]1C23OO4 (some centres not stated) | 63.7% |
| CC[C@@H](C)/C=C(C)/C=C/C(=O)c1c(O)c(-c2ccc(O)cc2)cn(O)c1=O | -25% (active) |
| O=P(N1CC1)(N1CC1)N1CCc2ccccc21 | 95.2% |
| c1ccc(CCN2CCCCC2)nc1 | 107% |
| O=C1C=C(N2C3C4CCC(C4)C32)C(=O)C=C1c1ccccc1 (configuration not stated) | 16.9% |
| COc1cc(C2=NN(c3ccccc3)C(c3sc(N(CCCl)CCCl)nc3Cl)C2)cc(OC)c1OC (configuration not stated) | 87.9% |
| COP(=O)(OC)C(O)c1ccc(Cl)cc1 (configuration not stated) | 108% |
| CO[C@@H]([CH2][Hg][O]C(=O)c1ccccc1)[C@@H]([CH2][Hg][O]C(=O)c1ccccc1)OC | 94% |
| CCOc1ccc(C(O)CN(C)Cc2ccccc2)cc1Cl (configuration not stated) | 100% |
| O=C([O][Hg][CH2]C1COCC([CH2][Hg][O]C(=O)c2ccccc2)O1)c1ccccc1 (configuration not stated) | 22.7% |
| COP(=S)(N1CC1)N1CC1 | 110% |
| CO/N=C1\CC[C@]2(C)[C@H]3CC[C@]4(C)C(=O)CC[C@H]4[C@@H]3C[C@@H]3SC(N)=N[C@@]32C1 | 88.8% |
| COc1cccc2c1c(C(=O)c1ccco1)cn2Cc1ccc(F)cc1 | 103% |
| NC(=O)Oc1cc(OC(N)=O)cc(N(CCCl)CCCl)c1 | 29.9% |
| COC(=O)[C@@H](C)C[C@H](Cc1ccccc1)NC(=O)c1csc([C@@H](C[C@H](C(C)C)N(C)C(=O)[C@H](C)NC(=O)[C@H]2CCCCN2C)OC(C)=O)n1 | 10.1% |
| [N-]=[N+]=NC(C(=O)O)c1ccccc1 (configuration not stated) | 126% |
